Experimental data reported in PubChem BioAssay AID602365 (National Center for Advancing Translational Sciences (NCATS), 2012).
Inconclusive results are not listed. Calls of active or inactive are those of the source. Calls come from the whole dose curve; as a rule, active = well fitted inhibition curve with a large enough effect; inconclusive = small, poorly fitted or top-dose-only effect; inactive = flat fitted curve, though single readings scatter.

Molecular target: Luciferin 4-monooxygenase (Photinus pyralis) (UniProt P08659)
Sequence (P08659 whole entry, looked up): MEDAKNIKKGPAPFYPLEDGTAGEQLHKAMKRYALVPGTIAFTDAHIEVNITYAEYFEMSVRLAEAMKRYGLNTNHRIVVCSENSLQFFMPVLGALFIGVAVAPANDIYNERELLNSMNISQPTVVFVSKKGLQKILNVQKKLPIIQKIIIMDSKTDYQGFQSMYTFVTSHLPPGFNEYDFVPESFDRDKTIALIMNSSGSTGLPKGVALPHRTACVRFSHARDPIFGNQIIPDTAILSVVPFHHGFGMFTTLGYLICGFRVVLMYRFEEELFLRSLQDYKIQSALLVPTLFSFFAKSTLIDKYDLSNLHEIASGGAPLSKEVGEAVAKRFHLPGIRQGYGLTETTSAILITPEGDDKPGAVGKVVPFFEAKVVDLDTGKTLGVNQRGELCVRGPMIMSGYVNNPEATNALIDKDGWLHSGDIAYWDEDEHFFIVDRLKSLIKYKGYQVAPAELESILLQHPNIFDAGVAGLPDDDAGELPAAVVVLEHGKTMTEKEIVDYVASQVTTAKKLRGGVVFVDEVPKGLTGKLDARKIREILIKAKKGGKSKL
Test: FLuc inhibitory activity for the follow-up compounds in a biochemical assay with 1mM D-luciferin
Details: purified FLuc, luminescence; series mostly up to 57.5 µM
Source text: NCGC Assay Overview: Firefly (Photinus pyralis) luciferase is one of the most commonly used transcriptional reporters. It is considered one of the more dynamically responsive reporters - that is, responsive to changes in reporter transcription - as it requires no post-translational modifications and is enzymatically active directly after protein synthesis (Wood, 1998). With no endogenous expression in mammalian cells and without the requirement of external excitation, it offers very little background signal, thus generally providing excellent signal to background for most assays. Previous profiling work to determine the prevalence of compounds that affect FLuc enzymatic activity (PubChem AID 411) identified that ~3% of the MLSMR library (then at ~72K) inhibited FLuc. […] Of the compounds identified in this profile that inhibited FLuc, 151 compounds were selected for further analysis, in an effort to better understand their mode of inhibiting FLuc. The assay described here was to determine the activity of the compounds in a FLuc assay that contained a KM concentration of ATP and a high concentration (1mM) of D-luciferin.
NCGC Assay Protocol Summary: Reagents: 50mM Tris acetate, pH 7.5; 10mM Mg acetate; 1mM D-luciferin (Sigma #L9504); 10uM ATP; 0.01% Tween-20; 0.05% BSA; 10nM P. pyralis luciferase (Sigma #L9506) Control compounds used were two known firefly luciferase inhibitors (3-(5-(3-chlorophenyl)-1,2,4-oxadiazol-3-yl)benzoic acid and 5-(2-fluorophenyl)-3-phenyl-1,2,4-oxadiazole), and DMSO. Three microliters containing firefly luciferase substrates in buffer (final concentrations: 50mM Tris acetate, pH 7.5, 10mM Mg acetate, 0.01% Tween-20, 0.05% BSA, 1mM D-luciferin, 10uM ATP) are dispensed into each well of a Greiner white, solid-bottom 1536-well format plate using a flying reagent dispenser (FRD). These assay plates were then treated with 23nL of compound or DMSO using a Kalypsys pin tool, which allows for delivery of a 12-point intraplate titration of each compound to the assay plate (quantitative HTS), with a final compound concentrations ranging from approximately ~60uM to 0.3nM. One microliter of firefly luciferase in […] Tris-acetate buffer was then delivered by FRD to each well for a final enzyme concentration of 10nM. Luciferase activity was then measured using a ViewLux CCD imager (PerkinElmer), with an average exposure time of 2-30 seconds (2X binning, medium/high gain).

Potency, active:
COc1ccc2nc(NC(=O)Cc3cccs3)sc2c1 13 µM, CC(C)C(=O)Nc1cccc(C(=O)Nc2ccccc2C(=O)O)c1 18.3 µM, Cc1c(NC(=O)c2cccs2)cccc1-c1nc2ccccc2s1 14.6 µM, Nc1ccc(-c2nc3ccc(N)cc3s2)cc1 1.83 µM, c1ccc2sc(-c3ccc4c(c3)OCO4)nc2c1 1.3 µM, Oc1ccc(-c2nc3ccccc3s2)c(O)c1 16.3 µM, Cc1ccc(C(=O)Nc2cccc(C(=O)O)c2)cc1S(=O)(=O)N1CCOCC1 16.3 µM, COc1ccc(C(=O)Nc2ccccc2C(=O)Nc2ccccc2C(=O)O)cc1 1.63 µM, O=C(Nc1ccccc1C(=O)O)c1cccc(NC(=O)c2ccco2)c1 20.6 µM, Cc1ccc2nc(-c3ccc(N)cc3)sc2c1 0.517 µM, Nc1ccc2nc(-c3ccc(O)cc3)sc2c1 1.3 µM, CCOc1ccc(C(=O)Nc2cccc(C(=O)O)c2)cc1Cl 6.51 µM, Cc1c(NS(C)(=O)=O)cccc1-c1nc2ccccc2s1 16.3 µM, COc1ccc2nc(NC(=O)c3ccco3)sc2c1 3.26 µM, COc1ccc2nc(NC(=O)c3ccc(NS(=O)(=O)c4cccs4)cc3)sc2c1 18.3 µM, CCOc1ccc2nc(NC(=O)c3ccoc3C)sc2c1 2.91 µM, CCCC(=O)Nc1nc2ccc(OCC)cc2s1 29.1 µM, COc1ccc(C(=O)Nc2nc3ccc(OC)cc3s2)cc1 5.17 µM, CC(C)(C)C(=O)Nc1ccc(-c2nc3ccccc3s2)cc1 0.0411 µM, Cc1ccc(C(=O)O/N=C(\N)c2ccccn2)c(Cl)c1 0.0919 µM, O=C(COC(=O)c1ccccc1[N+](=O)[O-])c1ccc2c(c1)OCO2 0.0461 µM, O=C(Nc1ccccc1C(=O)O)c1ccc(NC(=O)C2CC2)cc1 4.11 µM, Cc1ccc2sc(-c3ccc(NC(=O)c4cc(-n5cnnc5)ccc4Cl)cc3)nc2c1 18.3 µM, CC(C)c1ccc(-c2nc3ccccc3s2)cc1 0.183 µM

Potency, inactive:
CCCOc1cccc(C(=O)Nc2ccc(-c3nc4ccccc4s3)c(Cl)c2)c1, COc1ccc2nc(NC(=O)CCc3nc(-c4ccccc4F)no3)sc2c1, COc1ccc(C(=O)Nc2ccccc2-c2nc3ccccc3s2)c(OC)c1, COc1cc(OC)cc(C(=O)Nc2ccccc2-c2nc3ccccc3s2)c1, COc1c(C)cccc1C(=O)Nc1ccc(-c2nc3ccccc3s2)c(Cl)c1, COc1ccc2nc(NC(=O)c3nc(S(=O)(=O)Cc4ccc(C)cc4)ncc3Cl)sc2c1, O=C(Cc1ccccc1)Nc1ccccc1C(=O)Nc1ccc(C(=O)O)cc1, CCOC(=O)N1CCN(CC(=O)Nc2nc3ccc(OC)cc3s2)CC1, Cc1ccc(S(=O)(=O)N2CCN(C(=O)c3ccccc3-c3nc4ccccc4s3)CC2)c(C)c1, O=C(Nc1c(Cl)cc(Cl)cc1-c1nc2ccccc2s1)c1ccc(Br)o1, COc1ccc2nc(NC(=O)CCc3ccc(OC)c(OC)c3)sc2c1, COc1ccc2nc(NC(=O)C3CCN(S(=O)(=O)c4cccnc4)CC3)sc2c1, COc1ccc(-c2nc3ccccc3s2)cc1NC(=O)c1ccc(F)cc1, CC(C)c1ccc(C(=O)Nc2ccc(-c3nc4ccccc4s3)c(Cl)c2)cc1, O=C(O)c1cccc(NC(=O)c2cccc(S(=O)(=O)Nc3cccc(F)c3)c2)c1, CC(C)Oc1ccc(C(=O)Nc2ccc(-c3nc4ccccc4s3)cc2)cc1
